In PubChem BioAssay AID1822 (The Scripps Research Institute Molecular Screening Center, 2009):
In all, about 290,000 compounds went through this assay and about 3,500 (1.2%) were called active. Only a selection was taken, and actives are over-represented in it overall. Unmarked numbers belong to inactive results.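 Rule for the calls: active = inhibition above the campaign mean inhibition over all tested compounds plus 3 SD (cut at about 28% in these data); inactive = the rest.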

Test system: M18 aspartyl aminopeptidase (Plasmodium falciparum 3D7)
Experiment: PfM18AAP inhibitors, malaria aminopeptidase, primary screen, biochemical, QFRET, recombinant enzyme (AID 1822);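 note: 0% = plate median of test compound wells and 100% = 2 mM ZnCl2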
Details: H-Glu-NHMec fluorogenic cleavage, at 7.35 µM, stronger effect = higher value

Compound | inhibition
CSc1ccc(CCNC(=O)CS(=O)(=O)Cc2nc(-c3ccccc3F)oc2C)cc1 | -0.36%
Nc1nc(SCC(=O)Nc2cc(C(F)(F)F)ccc2Cl)[nH]c(=O)c1NC(=O)c1ccco1 | 30.4% (active)
CC(=O)N1c2ccc(S(=O)(=O)NCCC(=O)N(C)C3CCCCC3)cc2CC1C (stereo unspecified) | 0.68%
Cc1ccc(NC(=O)CSc2sc3c(O)cc(=O)[nH]c3c2C#N)cc1C | 9.88%
CCOc1cc(C(=O)O)ccc1OCCOc1ccccc1 | 9.32%
O=c1[nH]n(-c2ccc([N+](=O)[O-])cc2)c(=O)c2ccccc12 | 34.9% (active)
NC(=O)c1c(NC(=O)c2ccccc2)sc2c1CCCC2 | 1.26%
O=C(NC1CCCC1)C(c1ccc(Cl)cc1)N(C(=O)c1csnn1)C1CC1 (stereo unspecified) | -2%
Cc1cccc(N(Cc2ccccc2)C(=O)c2ccccc2F)c1 | 0.68%
COc1ccc(CN2CCN(C(=O)CCC(=O)Nc3nnc(C(C)C)s3)CC2)cc1F | 0.79%
N#Cc1cccc(CSc2ncnc(N)n2)c1 | 3.53%
COc1ccc(CN2CCCC(N3CCc4ccccc4C3)C2)c(O)c1 (stereo unspecified) | 1.47%
COCCNC(=O)C1CCN(C(=O)C2CC(=O)N(c3ccc(C)cc3)C2)CC1 (stereo unspecified) | -4.37%
C=CCOc1ccccc1NC(=O)CN1C(=O)CNC1=O | -12.8%
Cc1ccc(CNC(=O)c2c(-c3ccccc3)noc2C)cc1 | 12.7%
O=[N+]([O-])c1ccc(O)c(/C=N/Nc2ccccc2[N+](=O)[O-])c1 | -13%
CCOC(=O)C1(CCOc2ccccc2)CCN(Cc2ccc(C#CCCO)cc2)CC1 | 3.95%
Cc1nn(C(C)(C)C)c(OC(=O)CC(C)C)c1S(=O)(=O)c1ccccc1 | 3.62%
COc1ccc(CNc2nc3c(c(=O)[nH]c(=O)n3C)n2Cc2ccccc2)cc1 | 7.49%
Cc1ccsc1/C=N/n1c(=S)[nH]nc(C)c1=O | 2.51%
CCOC(=O)C(CC)/C(C)=N\NC(=O)c1cccc(C)c1 (stereo unspecified) | -12.1%

Compound | inhibition
COc1ccc(C(CNC(=O)COc2ccc([N+](=O)[O-])cc2)N2CCCCC2)cc1 (stereo unspecified) | -7.22%
CCCCN1C(=O)C(C)=C(C)C1OCCc1ccc(OC)c(OC)c1 (stereo unspecified) | -8.94%
O=C(CC(n1cncn1)C(Cl)(Cl)Cl)c1ccc([N+](=O)[O-])cc1 (stereo unspecified) | 55.3% (active)
Cc1nc2ccccc2nc1N/N=C/c1ccc(O)cc1O | 31.6% (active)
CC(C)C(=O)Nc1nnc(SCC(=O)N2C(C)CCCC2C)s1 (stereo unspecified) | -5.69%
O=C1CCN(CCc2ccccc2)CCN1CCOc1ccccc1 | 1.32%
CCOc1ccc(C(=O)Nc2ccc(S(=O)(=O)NCC3CCCO3)cc2)cc1OCC (stereo unspecified) | -11.8%
CC1CC2=C(CC1/C=N/NC(N)=S)C(C)(C)CCC2 (stereo unspecified) | 30.5% (active)
COc1cc(C2/C(=C(\O)c3ccc4c(c3)CC(C)O4)C(=O)C(=O)N2Cc2ccco2)ccc1O (stereo unspecified) | 45.6% (active)
O=CN1CCN(C(=O)c2ccc(Br)o2)CC1 | -0.01%
O=C(Nc1ccc(C(=O)NCc2ccccc2Cl)cc1)C1=CSCCO1 | 2.51%
C[C@H](C(=O)CC(=O)OC(C)(C)C)[C@H](O)c1ccc(C(F)(F)F)cc1 | 2.4%
Cc1nc2ccc(S(=O)(=O)NCC(=O)NCCN3CCCCC3C)cc2s1 (stereo unspecified) | -0.01%
Cn1sc(=O)c2cc(S(=O)(=O)NC3CC3)ccc21 | 43% (active)
CC(=O)NC(CC(=O)O)c1ccc(F)cc1 (stereo unspecified) | 4.92%
Cc1onc(-c2ccccc2)c1C(=O)NNC(=S)NC(=O)c1ccc(F)cc1 | 38.2% (active)
Cc1nc([N+](=O)[O-])nn1C12CC3CC(CC(Br)(C3)C1)C2 | 13.9%
COc1ccc(CCOC(=O)CNC(=O)c2ccc(Cl)cc2Cl)cc1 | 2.28%
O=c1[nH]c(NCCO)nnc1Cc1ccc(Cl)cc1 | 5.33%
O=C(CO/N=C/c1ccccc1O)NNC(=O)c1ccccc1Cl | 43.1% (active)
Cc1cc(NS(=O)(=O)c2ccc(NC(=O)C(C)Oc3cccc(C)c3C)cc2)nc(C)n1 (stereo unspecified) | 1.85%

Compound | inhibition
O=C(COc1ccc([N+](=O)[O-])cc1Cl)Nn1cnnc1 | 33% (active)
c1ccc(-c2ccc3c(c2)NC(C2Nc4cc(-c5ccccc5)ccc4O2)O3)cc1 (stereo unspecified) | 42.1% (active)
O=C1C2CCCN2C(=O)N1CCCCN1CCN(c2cccc(C(F)(F)F)c2)CC1 (stereo unspecified) | -6.19%
O=C(NNC(=O)C1CCCC1)c1ccc(F)cc1 | 3.26%
O=C(COC(=O)c1ccc(N2CCCC2=O)cc1)c1ccc(OC(F)F)cc1 | 0.74%
Cc1csc(=Nc2ccccc2)n1CCO | 2.31%
C=CCSc1nc2c(c(=O)[nH]c(=O)n2C)n1Cc1ccccc1 | -7.79%
CC1(C)CC(=O)C=C(Nc2ccccc2)C1 | -2.72%
Cc1ccc(NNC(=O)c2c(F)cccc2Cl)cc1Cl | 5.54%
CC(=O)NC(=S)NNC(=O)c1ccc(Br)cc1 | 10.7%
CCC(C)NC(=O)C1c2ccccc2Oc2ccccc21 (stereo unspecified) | -7.47%
O=C(OCc1ccc([N+](=O)[O-])cc1)C1CC(=O)N(Cc2ccccc2Cl)C1 (stereo unspecified) | -11.3%
O=C(Cc1ccccc1)Nc1ccc(NC(=O)c2cccnc2)cc1 | -1.2%
COc1cc(SC#N)ccc1N=Cc1c(C)[nH]n(-c2ccc(C)cc2)c1=O | -5.1%
Cc1ccc(-c2noc(CN3CCN(Cc4ccccc4)CC3)n2)cc1 | -2.79%
O=C(Nc1ccc2sc3ccccc3c(=O)c2c1)c1ccccc1Cl | 3.74%
COCCCNC(=O)CN1C(=O)CSc2ccc(S(=O)(=O)N3CCOCC3)cc21 | 6.04%
O=C(Nc1ncc([N+](=O)[O-])s1)C1COc2ccccc2O1 (stereo unspecified) | 12%
C/C(Cc1ccccc1)=N\NC(=O)CNC(=O)c1ccccc1Cl | 6.33%
